Screens deposited in PubChem by National Center for Advancing Translational Sciences (NCATS).
Rows were chosen to be rich in hits. Some 2.1% of all compounds tested hit in one or more screens of this group.
aSyn rescue: rescues yeast growth from alpha-synuclein toxicity. Potency, µM (highest dose often 46.1 µM), hits mostly activators. 0.14% of 370,000 active. Yeast expressing alpha-synuclein, growth rescue, BacTiter-Glo, 24 h; further: nearly all actives have a fitted effect of over 65% in size
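Rescue of yeast growth: cells expressing toxic alpha-synuclein, induced in galactose at OD600 0.02, incubated with compound 24 h at 30 C. ATP luminescence quantified growth; inhibitors of toxicity appear as activators.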
FUS yeast rescue: rescues growth of FUS-expressing yeast. 0.24% of 390,000 active. S. cerevisiae FUS-expressing, growth rescue, OD600, 24 h. Potency, µM (highest dose often 76.6 µM), usual class: activators. AID 1347120; further: nearly all actives have a fitted effect of over 55% in size
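Compound concentration series was pinned onto galactose-induced FUS-expressing yeast seeded at OD 0.005. Plates sat 24hr at 30C; absorbance at 600 nm gave growth. DMSO served as background control.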
Abeta rescue: restores growth of yeast expressing A-beta42 peptide; yeast expressing A-beta42, growth rescue, OD600, 48 h; response scale: 0% DMSO, 100% iron-clioquinol control; Potency, µM (highest dose often 46.1 µM), most hits filed as activators; 0.063% of 410,000 active; further: nearly all actives have a fitted effect of over 55% in size
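Yeast A-beta toxicity model in growth medium with pinned compounds, 48 h at 30 C; growth read as absorbance at 600 nm. Normalized to FeCl3/clioquinol equimolar mix (positive) and DMSO (negative).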
TDP-43 yeast inh: inhibitors of TDP-43 toxicity in yeast. 1.8% of 410,000 active. TDP-43 expressing yeast growth rescue, BacTiter-Glo, 24 h. AID 652104. Potency, µM (doses to about 46.1 µM), hits mostly activators; further: nearly all actives have a fitted effect of over 50% in size
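Growth rescue of TDP-43-toxic yeast measured as ATP luminescence (BacTiter-Glo). Cells grown to mid-log in raffinose, induced in galactose at OD600=0.02, exposed to compound 24 hr at 30 deg C.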
Hits are given with their value; - = inactive; ? = inconclusive; . = no result shown; [ ] = dose if it differs, or a comment. The call rests on the fitted dose curve; in most records, active means well fitted curve in the direction sought with a large enough effect; inconclusive means small, poorly fitted or top-dose-only effect, or another doubt; inactive means no such curve, though single readings can be large; an effect the other way counts as inactive or inconclusive.

SMILES	aSyn rescue	FUS yeast rescue	Abeta rescue	TDP-43 yeast inh
Clc1ccccc1-c1cnc2sc(NCc3ccc4c(c3)OCO4)nn12	-	-	-	3.98µM
COc1ccc(-c2nc3c(C)cc(Br)cn3c2Cc2ccccc2)cc1OC	-	-	-	-
COc1cccc(Cn2c(NCc3ccc(C)cc3)nc3c2c(=O)n(C)c(=O)n3C)c1	.	-	-	-
COc1ccc(-c2nnc(SCC(=O)Nc3ccc(Cl)cc3)n2C)cc1	-	-	-	-
Cc1ccc(NC(=O)Cn2nnc(C(=O)Nc3ccc(C)c(C)c3)c2N)cc1	-	22µM	-	-
Cc1ccc(NC(=O)CN2C(=O)CCSc3ccccc32)c(C)c1	-	-	-	15.8µM
O=[N+]([O-])c1ccc(CSc2nnc(-c3cccnc3)o2)cc1	-	-	-	11µM
C/C(=N\NC(N)=S)C1C2C3CC4C5CC(C42)C1C53 (stereo not given)	-	-	?	14.1µM
Cc1cccc(NS(=O)(=O)c2ccc3c(c2)CC(C)N3C(=O)C2CCC2)c1C (stereo not given)	.	?	-	20µM
Cc1nc(SCC(=O)NCc2ccc3c(c2)OCO3)c(C#N)c2c1CCCC2	18µM	-	-	?
CCCCn1nnc(NC(=S)NC(=O)c2cccs2)n1	-	.	-	35.5µM
CCOC(=O)c1c(C)n(C)c2ccc(OCC(O)CN3CCCCCC3)cc12 (stereo not given)	-	-	-	-
CCOC(=O)c1sc(NC(=O)c2cc(-c3ccccc3C)nc3ccccc23)c(C#N)c1C	-	-	-	-
O=[N+]([O-])c1nn(-c2ccc3c(c2)OCCO3)n(O)c1=NCCC1=CCCCC1	-	-	-	14µM
Cc1ccc(-c2nn(-c3ccccc3)cc2C=C2C(=O)CC(C)(C)CC2=O)cc1	-	-	-	-
O=C(Nc1ccsc1C(=O)O)c1ccccc1	-	-	-	-
CC(=O)N1N=C(c2cccs2)CC1c1ccc(Br)cc1 (stereo not given)	-	-	-	25µM
CCc1nnc2c(Nc3cccc(F)c3)nc3ccc(C(=O)c4ccccc4)cc3n12	.	-	-	-
OCCN1CCN(c2ncnc3scc(-c4ccc(F)cc4)c23)CC1	-	-	-	-
COc1ccccc1N1CCN(C(=O)c2oc3ccccc3c2N)CC1	.	-	-	13µM
CC(C)CC1C(=O)N(Cc2cn(CCC3OCCO3)nn2)CCS(=O)(=O)N1Cc1ccc(-c2ccccc2)cc1 (stereo not given)	-	?	-	22.4µM
COc1ccccc1N1CCN(S(=O)(=O)CCNC(=O)Cc2ccc(Cl)cc2)CC1	.	-	-	-
Cc1onc(-c2ccccc2Cl)c1C(=O)Nc1nnc(C2CCCCC2)s1	-	.	.	.
O=C(O)CCSc1ccc2ccccc2n1	-	-	-	17.8µM
CCCCCCSc1ccc(-c2nc3ccc(C)cn3c2NCCCC)cc1OC	-	16µM	-	-
SMILES	aSyn rescue	FUS yeast rescue	Abeta rescue	TDP-43 yeast inh
CC(=O)NCCNc1nc2cc(-c3ccccc3CO)sc2c(=O)n1C	?	-	-	35µM
O=C(Cn1c(-c2cccs2)cc2ccccc21)NCCCN1CCN(c2cccc(Cl)c2)CC1	.	-	-	-
COCCCNC(=O)Cc1c(C)c2c(cc(C)c3c(C(C)(C)C)coc32)oc1=O	-	31.6µM	-	-
O=c1[nH]c2ccccc2c2nc3ccccn3c12	?	-	-	22µM
Cc1ccc(-c2ccc(CN3C(CC(C)C)C(=O)N(Cc4cn(CCC5OCCO5)nn4)CCS3(=O)=O)cc2)cc1 (stereo not given)	-	?	-	35.5µM
O=C1Cc2ccccc2C(=O)N1CCc1ccccc1	-	-	-	13µM
CCOc1ccc(C(=O)CCC(=O)Nc2ccccc2C)cc1	-	-	-	?
C=CCOc1ccc(/C=C/C(C)=N\O)cc1	.	-	-	10µM
CCC(=O)c1ccc(OCC(=O)N(Cc2nnc(-c3ccccc3Cl)o2)C2CC2)cc1	-	-	-	-
COc1ccccc1C(C[N+](=O)[O-])c1c[nH]c2ccccc12 (stereo not given)	?	-	-	20µM
COc1ccc(N(CC(=O)Nc2cccc(N(C)S(C)(=O)=O)c2)S(=O)(=O)c2ccc(C)cc2)cc1	-	28µM	-	-
Cc1ccc(-c2nnc(-c3cccnc3)o2)cc1	-	-	-	-
CC(C)(C)c1csc(Sc2ccc([N+](=O)[O-])cn2)n1	-	-	-	11.2µM
CCOC(=O)C1=CCN(S(=O)(=O)c2cccc(Cl)c2)C1c1ccc(C)cc1 (stereo not given)	?	-	-	?
Cc1ccc(CNC(=O)c2ccc(N3CCC4(CC3)CC(c3cccc(Br)c3)=NO4)c(NC(=O)c3ccco3)c2)cc1	-	?	-	-
Cc1cccc(N2CCN(C(=O)c3cnn(-c4cccc(Cl)c4C)c3C3CCNCC3)CC2)c1C	.	?	-	-
O=C(CSc1nnc(COc2ccccc2)n1-c1ccc(Cl)cc1)Nc1ccc(OCc2ccccc2)cc1	.	-	.	.
CN(CC(=O)Nc1ccccc1Br)C(=O)CCSc1ccc(F)cc1	-	-	-	14µM
Cc1ccc(OCc2nc(C#N)c(NCc3ccco3)o2)cc1	-	-	-	11µM
Cc1cc(NC(=O)Nc2cccc(Cl)c2)n(-c2ccccc2)n1	-	-	-	-
CCOC(=O)Cn1nc(/C=C/c2ccc(C)cc2)ccc1=O	-	-	-[9.22 µM]	?
Cc1ccc2nc(-c3ccccc3)c(Cc3cccc(Cl)c3)n2c1	-	-	-	-
CC(C)(C)c1csc(NC(=O)c2ccc(Cl)s2)n1	-	-	-	?
O=[N+]([O-])c1ccc(NCCOc2ccccc2Cl)nc1	-	-	-	-
CCCCNc1oc(-c2ccc(COc3ccccc3C)o2)nc1C#N	.	-	-	-
SMILES	aSyn rescue	FUS yeast rescue	Abeta rescue	TDP-43 yeast inh
CCc1ccc(CNC(=O)c2ccc3nc(C(C)C)oc3c2)cc1	.	-	-	-
N#Cc1ccc(-c2nc3ccc(Cl)cn3c2Cc2cccc(F)c2)cc1	-	-	-	-
Cc1cccc(C)c1Nc1nnc(SCc2nc3ccccc3s2)s1	-	.	-	-
CCCn1c(=O)c2sccc2n2c(CCCC(=O)Nc3ccc(C)c(F)c3)nnc12	.	-	-	-
CCCN1CCN(CCCNC(=O)Cn2c(-c3cccs3)cc3ccccc32)CC1	.	-	-	-
COc1ccc(C(C#N)c2ccc(Cl)nn2)cc1 (stereo not given)	-	-	-	-
CCC(=O)OCn1nnc2ccccc2c1=O	-	-	-	-
O=C(COC(=O)c1cccc2ccccc12)NCC1CCCO1 (stereo not given)	-	-	-	-
COc1cccc(NC(=O)c2csc3c2CCCC3)c1	-	-	-	17.8µM
